The target of experiment [1] is Cytochrome P450 3A4 (Homo sapiens) (UniProt P08684). Nature of the experiment: qHTS Assay for Inhibitors and Substrates of Cytochrome P450 3A4 (AID 884). Also: nearly all actives have a fitted effect of over 50% in size. Also: potency is read from the fitted curve at half-maximal effect. Particulars: recombinant CYP3A4, Luciferin-PPXE luminescence; series mostly up to 57.1 µM. A digest of the protocol: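 Luminescent readout of luciferin produced by CYP3A4 (20 nM) dealkylation of Luciferin-PPXE, 25 uM (its KM). NADPH-driven reaction ran 60 min at RT after 10 min compound preincubation; data scaled to 57 uM ketoconazole as 100% inhibition.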

Experiment [2] has as its target Ubiquitin carboxyl-terminal hydrolase 1 (Homo sapiens) (UniProt O94782). Briefly: Inhibitors of USP1/UAF1: Pilot qHTS (AID 504865).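 Also: rhodamine fluorescence freed from ubiquitin-rhodamine substrate followed over time; top concentration of the series differs between compounds; % is scaled to controls: 0 for no effect and ±100 for the full control effect; nearly all actives have a fitted effect of over 35% in size.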 The conditions noted are these: purified USP1/UAF1, Ub-rhodamine cleavage fluorescence; series mostly up to 114 µM. Put shortly: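 USP1/UAF1 complex (1nM) preincubated with compound 15 min at room temperature, then Ub-Rho substrate (150nM final) added. Fluorescence read kinetically at 480/540 nm, 6 reads every 60 seconds. Buffer: 50mM HEPES pH 7.8, 0.5mM EDTA, 0.1 mg/ml BSA, 1mM TCEP, 0.01% Tween-20.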

For experiment [3], the target named is DNA dC->dU-editing enzyme APOBEC-3G (Homo sapiens) (UniProt Q9HC16). Briefly: qHTS for inhibitors of Vif-A3G interactions: Validation (AID 588379). Also: 0% is about no effect. The conditions noted are these: Vif-A3G protein interaction assay; series mostly up to 46.1 µM. Put shortly:
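Yellow fluorescence (Ex 488, Em 500-530) of Vif-coexpressing HeLa A3G-eYFP cells, scanned by Acumen cytometer, reports blocked A3G degradation. Cells plated at 700/well overnight at 37 deg C before compound addition, then a further overnight compound incubation at 37 deg C.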

For experiment [4], the target named is Cytochrome P450 3A4 (Homo sapiens) (UniProt P08684). Nature of the experiment: qHTS Assay for Activators of Cytochrome P450 3A4 (AID 885). Also: nearly all actives have a fitted effect of over 65% in size. The conditions noted are these: recombinant CYP3A4, Luciferin-PPXE luminescence, 60 min; series mostly up to 57.1 µM. Put shortly: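 CYP3A4 activity: Luciferin-PPXE O-dealkylation, 25uM substrate, 200mM KPO4, RT throughout. Read-out is luciferase luminescence; higher values reflect activation.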

The target of experiment [5] is Luciferin 4-monooxygenase (Photinus pyralis) (UniProt P08659). Briefly: Biochemical firefly luciferase enzyme assay for NPC (AID 624030).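 Also: purified P. pyralis luciferase at 10 nM with luciferin and ATP substrate; 0% = DMSO and -100% = full luciferase inhibition by PTC124 control; nearly all actives have a fitted effect of over 70% in size.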 The conditions noted are these: purified P. pyralis luciferase, luminescence, 5 min; series mostly up to 58.6 µM. A digest of the protocol:
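Purified P. pyralis luciferase at 10 nM in 50 mM Tris Acetate (final), luminescence read within 5 minutes of enzyme addition to compounds. Activity normalised to PTC124 versus DMSO; concentration-response curves classed by r2, magnitude and activity.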

The nature of experiment [6]: qHTS profiling for inhibitors of Plasmodium falciparum proliferation (AID 504749).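 Also: 0% = DMSO vehicle and full inhibition = artemisinin control; nearly all actives have a fitted effect of over 60% in size.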 The conditions noted are these: P. falciparum in erythrocytes, SYBR Green DNA, 72 h, at 28.7 µM (top of the series). A digest of the protocol: (§1)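 Each compound contacts P. falciparum-infected red blood cells for 72 h at 37 C; lysis buffer (Tris, EDTA, saponin, Triton X, SYBR Green I) is added and fluorescence measured next morning; values normalized to controls.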

The test system of experiment [7] is ATS189. The experiment is described as above. The conditions noted are these: P. falciparum in erythrocytes, SYBR Green DNA, 72 h; series mostly up to 28.7 µM. Put shortly: as §1
The subject of experiment [8] is CP185. The experiment is described as above. The conditions noted are these: P. falciparum in erythrocytes, SYBR Green DNA, 72 h; series mostly up to 28.7 µM. A digest of the protocol:
as §1

Experiment [9] has as its system CP201. The description is as above. Particulars: P. falciparum in erythrocytes, SYBR Green DNA, 72 h; series mostly up to 28.7 µM. A digest of the protocol:
as §1

The subject of experiment [10] is CP238. Described as above. Particulars: P. falciparum in erythrocytes, SYBR Green DNA, 72 h; series mostly up to 28.7 µM. Put shortly: as §1
The subject of experiment [11] is CP252. Described as above. The conditions noted are these: P. falciparum in erythrocytes, SYBR Green DNA, 72 h; series mostly up to 28.7 µM. Put shortly:
as §1

Experiment [12] relates to CP265. The description is as above. The conditions noted are these: P. falciparum in erythrocytes, SYBR Green DNA, 72 h; series mostly up to 28.7 µM. Put shortly: as §1
For experiment [13], the system named is CP286. The description is as above. Particulars: P. falciparum in erythrocytes, SYBR Green DNA, 72 h; series mostly up to 28.7 µM. Put shortly: as §1
Experiment [14] deals with CP305. The description is as above. Particulars: P. falciparum in erythrocytes, SYBR Green DNA, 72 h; series mostly up to 28.7 µM. A digest of the protocol:
as §1

Experiment [15] relates to CP325. The experiment is described as above. The conditions noted are these: P. falciparum in erythrocytes, SYBR Green DNA, 72 h; series mostly up to 28.7 µM. A digest of the protocol: as §1
Experiment [16] relates to FAB9. The description is as above. Particulars: P. falciparum in erythrocytes, SYBR Green DNA, 72 h; series mostly up to 28.7 µM. Put shortly: as §1
The test system of experiment [17] is PC15. The description is as above. Particulars: P. falciparum in erythrocytes, SYBR Green DNA, 72 h; series mostly up to 28.7 µM. Put shortly:
as §1

Experiment [18] has as its system PC49. Described as above. The conditions noted are these: P. falciparum in erythrocytes, SYBR Green DNA, 72 h; series mostly up to 28.7 µM. Put shortly: as §1

The structures appear in SMILES notation. Unmarked numbers belong to inactive results. Results filed as inconclusive are left out. The source made the active and inactive calls. Calls follow the shape of the dose curve; as a rule, active = well fitted curve in the direction sought with a large enough effect; inconclusive = small, poorly fitted or top-dose-only effect, or another doubt; inactive = no such curve, though single readings can be large; an effect the other way counts as inactive or inconclusive.

Sequence of Cytochrome P450 3A4 (Homo sapiens) (P08684 whole entry, looked up): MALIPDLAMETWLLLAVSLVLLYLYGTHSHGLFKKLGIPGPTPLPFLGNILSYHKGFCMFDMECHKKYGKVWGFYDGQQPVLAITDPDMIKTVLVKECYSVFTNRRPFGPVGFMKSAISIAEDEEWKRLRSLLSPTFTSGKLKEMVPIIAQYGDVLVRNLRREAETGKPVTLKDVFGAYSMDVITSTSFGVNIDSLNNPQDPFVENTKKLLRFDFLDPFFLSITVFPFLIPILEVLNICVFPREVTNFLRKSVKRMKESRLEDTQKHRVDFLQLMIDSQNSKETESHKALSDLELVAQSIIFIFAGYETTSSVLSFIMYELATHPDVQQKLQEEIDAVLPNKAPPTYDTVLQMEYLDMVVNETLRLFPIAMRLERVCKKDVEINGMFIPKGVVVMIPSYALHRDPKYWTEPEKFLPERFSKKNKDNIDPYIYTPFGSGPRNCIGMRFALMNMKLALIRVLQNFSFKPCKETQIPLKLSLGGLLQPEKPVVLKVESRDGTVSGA
Sequence of DNA dC->dU-editing enzyme APOBEC-3G (Homo sapiens) (Q9HC16 whole entry, looked up): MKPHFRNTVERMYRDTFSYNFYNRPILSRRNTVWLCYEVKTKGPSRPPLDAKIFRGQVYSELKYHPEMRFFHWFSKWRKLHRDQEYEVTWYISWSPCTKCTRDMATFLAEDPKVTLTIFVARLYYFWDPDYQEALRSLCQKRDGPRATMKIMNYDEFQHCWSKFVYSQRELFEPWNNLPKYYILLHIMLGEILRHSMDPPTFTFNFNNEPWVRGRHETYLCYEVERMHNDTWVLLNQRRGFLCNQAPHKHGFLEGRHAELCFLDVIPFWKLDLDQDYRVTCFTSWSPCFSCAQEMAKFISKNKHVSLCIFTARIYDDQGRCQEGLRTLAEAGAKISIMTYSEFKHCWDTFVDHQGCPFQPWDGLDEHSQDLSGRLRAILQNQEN
Sequence of Ubiquitin carboxyl-terminal hydrolase 1 (Homo sapiens) (O94782 whole entry, looked up): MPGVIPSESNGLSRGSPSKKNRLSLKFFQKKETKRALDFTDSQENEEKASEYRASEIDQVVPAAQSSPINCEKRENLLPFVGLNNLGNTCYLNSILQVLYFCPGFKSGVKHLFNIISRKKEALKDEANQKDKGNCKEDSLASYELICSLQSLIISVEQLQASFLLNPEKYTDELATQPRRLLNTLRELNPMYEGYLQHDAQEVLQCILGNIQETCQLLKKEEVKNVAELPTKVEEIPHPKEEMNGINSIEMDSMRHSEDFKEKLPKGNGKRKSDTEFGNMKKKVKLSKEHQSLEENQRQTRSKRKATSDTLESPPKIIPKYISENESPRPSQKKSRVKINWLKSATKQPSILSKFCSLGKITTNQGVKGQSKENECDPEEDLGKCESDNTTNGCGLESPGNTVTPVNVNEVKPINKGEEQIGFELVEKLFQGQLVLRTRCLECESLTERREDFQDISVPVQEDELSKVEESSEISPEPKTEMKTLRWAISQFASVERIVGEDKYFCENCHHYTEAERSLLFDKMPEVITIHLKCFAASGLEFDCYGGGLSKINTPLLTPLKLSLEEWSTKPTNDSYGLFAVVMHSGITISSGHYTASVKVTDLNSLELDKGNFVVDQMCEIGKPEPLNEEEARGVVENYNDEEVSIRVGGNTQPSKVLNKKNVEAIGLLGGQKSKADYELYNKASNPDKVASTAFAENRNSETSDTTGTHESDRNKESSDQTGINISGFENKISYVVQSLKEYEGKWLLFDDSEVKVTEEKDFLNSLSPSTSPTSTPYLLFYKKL
Sequence of Luciferin 4-monooxygenase (Photinus pyralis) (P08659 whole entry, looked up): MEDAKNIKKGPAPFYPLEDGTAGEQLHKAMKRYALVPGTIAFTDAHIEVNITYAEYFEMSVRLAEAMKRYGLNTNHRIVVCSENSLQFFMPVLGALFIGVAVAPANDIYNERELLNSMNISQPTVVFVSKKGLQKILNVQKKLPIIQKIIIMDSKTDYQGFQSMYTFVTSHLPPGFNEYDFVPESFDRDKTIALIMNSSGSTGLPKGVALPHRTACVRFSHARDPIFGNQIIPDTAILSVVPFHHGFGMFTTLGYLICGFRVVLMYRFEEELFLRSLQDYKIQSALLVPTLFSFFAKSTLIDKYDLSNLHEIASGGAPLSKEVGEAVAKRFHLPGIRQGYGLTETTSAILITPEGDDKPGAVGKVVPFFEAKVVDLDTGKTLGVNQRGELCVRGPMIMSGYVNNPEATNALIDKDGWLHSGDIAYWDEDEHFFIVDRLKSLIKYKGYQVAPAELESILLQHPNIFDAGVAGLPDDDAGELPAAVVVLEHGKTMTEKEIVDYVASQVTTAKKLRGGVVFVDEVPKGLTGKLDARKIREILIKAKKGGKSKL

`CC(=O)OC1CCC2(C)C(=CCC3C2CCC2(C)C3C[C@@H]3O[C@]32C(C)=O)C1` (stereo partly drawn): the Potency entry in [1], in [2] and in experiment [3] was “inactive” in each case.

With `CC[C@H](/C=C/[C@@H](C)[C@H]1CC[C@H]2C3CC=C4C[C@@H](O)CC[C@]4(C)C3CC[C@]12C)C(C)C` (stereo partly drawn), the Potency entry in experiment [1], in [2] and in experiment [3] was “inactive” in each case.

Turning to `COc1ccc(/C=C/C(=O)c2cccs2)cc1OC`, the Potency in experiment [1] was 2510 nM (active). For the same molecule, the Potency result in experiment [4], in experiment [2] and in experiment [3] was “inactive” throughout.

Regarding `COc1cccc2c1C(=O)CC(c1ccccc1)O2` (stereo not drawn), the Potency entry in experiment [1], in experiment [2] and in experiment [3] was “inactive” each time.

As for `CC(=O)OCC1=C(C(=O)O)N2C(=O)C(NC(=O)Cc3ccccc3)C2SC1` (stereo not drawn), the Potency entry in [2], in experiment [5], in experiment [7], in experiment [8], in experiment [9] and in [10] was “inactive” in each case. For the same molecule, the Potency entry in experiment [11], in [12], in experiment [13], in experiment [14], in experiment [15] and in [16] was “inactive” each time. The Potency result in experiment [17] and in experiment [18] was “inactive” throughout. Besides, the activity, negative = inhibition was 1.08% in [6] (parasite line A) and 0.234% in [6] (parasite line B).

`C=CC1=C(C(=O)O)N2C(=O)[C@@H](NC(=O)C(N=O)c3csc(N)n3)[C@H]2SC1` (stereo partly drawn): the Potency entry in [2], in experiment [5], in experiment [7], in [8], in [9] and in experiment [10] was “inactive” throughout. For the same molecule, the Potency result in experiment [11], in experiment [12], in experiment [13], in [14], in experiment [15] and in experiment [16] was “inactive” each time. The Potency entry in [17] and in experiment [18] was “inactive” in each case. Further, the figures for the activity, negative = inhibition in [6] (parasite line A) and in [6] (parasite line B) were 6.56% and 16.7%, respectively.

Consider `CC1CCC2[C@](C)(CO)C(O)CC[C@]2(C)C12CCC(CO)(CCO)O2` (stereo partly drawn), for which the Potency result in [1], in experiment [2] and in experiment [3] was “inactive” in each case.

As to `CCC(C)C1NC(=O)C(Cc2ccc(O)cc2)NC(=O)C(N)CSSCC(C(=O)N2CCCC2C(=O)NC(CC(C)C)C(=O)NCC(N)=O)NC(=O)C(CC(N)=O)NC(=O)C(CCC(N)=O)NC1=O` (stereo not drawn), the Potency result in [5], in [7], in experiment [8], in experiment [9], in [10] and in experiment [11] was “inactive” in each case. The Potency result in [12], in [13], in [14], in [15], in experiment [16] and in [17] was “inactive” in each case. Moreover, the Potency entry in [18] was “inactive”. Besides, the activity, negative = inhibition in [6] (parasite line A) was 0.779%; in experiment [6] (parasite line B), 4.79%.

The values are drawn from PubChem BioAssay (NCATS).
